Test results as given in PubChem BioAssay (NCI).
“And” between values parts separate entries of the source, which are not always exact repeats. Equal entries are not always repeated. The panel holds about 83,000 compounds, 20% with a hit somewhere; the sample as a whole holds those more often.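 A percent growth of 40 corresponds to 60% growth inhibition; 0 means no net growth; -100 means all cells died. Active threshold: below 10.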 The source made the active and inactive calls.

system: OVCAR-5 ovarian; experiment: NCI-60 one-dose screen, 48 h (100 = growth as untreated, 0 = no growth, -100 = all killed); details: 100 µM

Structure (SMILES)	growth
CCN(Cc1ccccc1)c1ccc(/C=C2\COc3ccccc3C2=O)cc1	98.7% (inactive)
CC(=O)/C=C/c1ccc(OCc2ccc(C(C)(C)C)cc2)cc1	37.6% (inactive)
CC(=O)/C=C/c1ccc(N(CCO)Cc2ccc(C(C)(C)C)cc2)cc1	-98.5% (active)
O=C(/C=C/c1cccc(Oc2ccc(Cl)cc2)c1)c1ccccc1	-82.2% (active)
COc1ccc(C(=O)/C=C/c2ccc(OCc3cccc(C(F)(F)F)c3)c(OC)c2)cc1OC	51.5% (inactive)
CC(=O)/C=C/c1ccc(OCc2ccc(Cl)cc2)cc1	75% (inactive)
COc1ccc(C(=O)/C=C/c2ccc(OCc3ccc(Cl)cc3)cc2)cc1OC	135% (inactive)
CC(=O)/C=C/c1ccc(N(C)Cc2ccc(C(C)(C)C)cc2)cc1	-72% (active)

system: OVCAR-4 ovarian; experiment: as above; details: 10 µM

Structure (SMILES)	growth
CCN(Cc1ccccc1)c1ccc(/C=C2\COc3ccccc3C2=O)cc1	102% (inactive)
CC(=O)/C=C/c1ccc(OCc2ccc(C(C)(C)C)cc2)cc1	74% (inactive)
CC(=O)/C=C/c1ccc(N(CCO)Cc2ccc(C(C)(C)C)cc2)cc1	65.7% (inactive)
O=C(/C=C/c1cccc(Oc2ccc(Cl)cc2)c1)c1ccccc1	90.3% (inactive)
COc1ccc(C(=O)/C=C/c2ccc(OCc3cccc(C(F)(F)F)c3)c(OC)c2)cc1OC	74.9% (inactive)
CC(=O)/C=C/c1ccc(OCc2ccc(Cl)cc2)cc1	101% (inactive)
COc1ccc(C(=O)/C=C/c2ccc(OCc3ccc(Cl)cc3)cc2)cc1OC	86% (inactive)
CC(=O)/C=C/c1ccc(N(C)Cc2ccc(C(C)(C)C)cc2)cc1	85.2% (inactive)

same assay, conditions: 10 µM unless noted

Structure (SMILES)	growth
CCOC(=O)c1ccc(Nc2ncnc3c2cnn3-c2cccc(F)c2)cc1	99.7% (inactive)
O=S(=O)(O)c1ccc(N=Nc2ccc(N=Nc3cccc4ccccc34)c(S(=O)(=O)O)c2)cc1	93.2% (inactive)
CC[C@@H]1NC(=O)[C@H]([C@H](O)[C@H](C)C/C=C/c2ccc(CN3C(=O)C(C)=C(C)C3=O)cc2)N(C)C(=O)[C@H](C(C)C)N(C)C(=O)[C@H](CC(C)C)N(C)C(=O)[C@H](CC(C)C)N(C)C(=O)[C@@H](C)NC(=O)[C@H](C)NC(=O)[C@H](CC(C)C)N(C)C(=O)[C@H](C(C)C)NC(=O)[C@H](CC(C)C)N(C)C(=O)CN(C)C1=O	74.4% (inactive)
COc1nc(=O)n(C2C=CC(=O)O2)cc1F (configuration not stated)	71.3% (inactive)
COc1ccc(-c2csc(NC(=O)CN3CCN(CCO)CC3)n2)cc1NS(=O)(=O)c1cccc2c(N(C)C)cccc12	68.2% (inactive)
O=C1/C(=C/c2ccc(-c3cccc(C(F)(F)F)c3)o2)SC(=S)N1CCc1ccc(O)cc1	48.5% (inactive)
BrC1=C(Br)C(Br)(Br)C(Br)=C1Br	104% (inactive)
OCc1cc(CN2CCCCC2)c(O)c2ncccc12	34.9% (inactive)
COc1ccc(C2=C(CN)C(O)NC(=NCC(=O)c3ccc4ccccc4c3)N2)cc1 (configuration not stated)	107% (inactive)
N#CSc1c[nH]c2ccc(/C=C/C(=O)/C=C(/C=C/c3ccc4[nH]cc(SC#N)c4c3)OB(F)F)cc12	1% (active)
COc1ccc(Oc2nc(Nc3ccc(N4CCOCC4)cc3)ncc2NC(=O)c2cc(OC)cc(OC)c2)cc1	81.3% (inactive)
COc1ccc2c(c1)oc1c(C)c3c(c(C)c12)C(=O)N(Nc1ccccc1)C3=O	100% (inactive)
COc1ccc(/C=C2/C(=O)N=C3N2NC(c2ccccc2)=CN3c2ccccc2)cc1	102% (inactive)
O=C1/C(=C/c2ccccc2[N+](=O)[O-])Cc2ccccc21	-36.5% (active) and -39.5% (active)
COc1ccc2c(c1)CCNC21C(=O)Nc2c(Br)cc(Br)cc21 (configuration not stated)	95.2% (inactive)
O=C(N/N=C/c1ccc(O)cc1O)c1cccc(Nc2ccnc(C(F)(F)F)c2)c1	39.9% (inactive)
O=C(c1cccc(Br)c1)N1CCN(c2ccnc3cc(Cl)ccc23)CC1	54.9% (inactive)
CCCCCC#CC1OC23CCCCC2C(C#N)(C(=N)O3)C1(C#N)C#N (configuration not stated)	108% (inactive)
COc1ccc(-c2c[nH]c(C(=O)O)c2-c2cc(OC)c(OC)c(OC)c2)cc1	49.9% (inactive)
NC(N)=NC(N)=NCCCc1ccco1	104% (inactive)
CN1Cn2c(ccc2C(F)(F)F)C(=O)CS1(=O)=O	97.4% (inactive)
